Reference: PubChem BioAssay AID1159580 (chemical genetic matrix, 2015)
In all, about 5,500 compounds went through this assay and about 2,000 (36%) were called active. About 18% were inconclusive and are not listed. Rule as the data show it: active = normalized growth mostly below about 0.91 (no sharp cut-off); inconclusive = no clear call, values can overlap the other calls; inactive = mostly above about 0.92. The list shows a part of the results.

Assay: chemical genetic growth profiling, strain panel (AID 1159580);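 also: tested at 20 µM; growth read once vehicle control cultures reached saturation at 30 °C; 1 = growth at the plate median or of vehicle wells; lower values mean less growth of the strain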
Settings: S. cerevisiae deletion strains, growth OD

Measured: normalized growth

C=C1C2CC[C@@]3(C)[C@H](c4ccoc4)OC(=O)C[C@]13O[C@H]1CC(=O)C(C)(C)[C@H](C(OC(C)=O)C(=O)OC)[C@@]21C (stereo not given in full)
inactive: locus YAL021C, strain ccr4, active compounds read low 1 | locus YAL026C, strain drs2, active compounds read low 1.03 | locus YAL030W, strain snc1, active compounds read low 1 | locus YBL061C, strain skt5, active compounds read low 1.02 | locus YBR009C, strain hhf1, active compounds read low 1.02 | locus YBR021W, strain FUR4, active compounds read low 0.999 | locus YBR023C, strain chs3, active compounds read low 0.998 | locus YBR171W, strain sec66, active compounds read low 1.02 | locus YBR229C, strain ROT2, active compounds read low 0.994 | locus YBR231C, strain swc5, active compounds read low 1.04 | locus YBR279W, strain paf1, active compounds read low 1.01 | locus YCL011C, strain gbp2, active compounds read low 0.993 | locus YCL016C, strain dcc1, active compounds read low 0.983 | locus YCL029C, strain bik1, active compounds read low 1 | locus YCL069W, strain vba3, active compounds read low 1 | locus YCR088W, strain abp1, active compounds read low 1.01 | locus YDL005C, strain med2, active compounds read low 1.01 | locus YDL035C, strain GPR1, active compounds read low 0.978 | locus YDL040C, strain nat1, active compounds read low 1 | locus YDL074C, strain BRE1, active compounds read low 1.01 | locus YDL101C, strain DUN1, active compounds read low 1.01 | locus YDL185W, strain tfp1, active compounds read low 1.01 | locus YDL192W, strain arf1, active compounds read low 0.998 | locus YDR001C, strain nth1, active compounds read low 1.02 | locus YDR069C, strain doa4, active compounds read low 1.03 | locus YDR101C, strain arx1, active compounds read low 0.978 | locus YDR137W, strain rgp1, active compounds read low 0.872 | locus YDR150W, strain NUM1, active compounds read low 0.985 | locus YDR159W, strain sac3, active compounds read low 1.05 | locus YDR162C, strain NBP2, active compounds read low 0.985 | locus YDR195W, strain ref2 1.02 | locus YDR297W, strain sur2, active compounds read low 1.02 | locus YDR318W, strain mcm21, active compounds read low 1.01 | locus YDR334W, strain swr1, active compounds read low 1.01 | locus YDR335W, strain msn5, active compounds read low 1.01 | locus YDR388W, active compounds read low 1.01 | locus YDR392W, strain spt3, active compounds read low 0.922 | locus YDR502C, strain sam2, active compounds read low 1.02 | locus YEL003W, strain gim4, active compounds read low 1.03 | locus YEL037C, strain rad23, active compounds read low 1.01 | locus YEL061C, strain CIN8 (second series), active compounds read low 1.01 | locus YEL061C, strain CIN8, active compounds read low 0.99 | locus YER015W, strain faa2, active compounds read low 1 | locus YER016W, strain bim1, active compounds read low 1.01 | locus YER110C, active compounds read low 1.01 | locus YER111C, strain swi4, active compounds read low 1.02 | locus YER155C, strain BEM2 (second series), active compounds read low 1.06 | locus YER155C, strain BEM2, active compounds read low 1.02 | locus YER167W, strain BCK2, active compounds read low 1 | locus YFR010W, strain ubp6, active compounds read low 1.04 | locus YGL078C, strain dbp3, active compounds read low 1.01 | locus YGL086W, strain mad1, active compounds read low 0.987 | locus YGL167C, strain pmr1, active compounds read low 1.01 | locus YGL173C, strain kem1, active compounds read low 1.03 | locus YGL227W, strain vid30, active compounds read low 1.01 | locus YGL240W, strain doc1, active compounds read low 1.03 | locus YGL248W, strain PDE1, active compounds read low 1.01 | locus YGL253W, strain hxk2, active compounds read low 0.99 | locus YGR135W, strain pre9, active compounds read low 1.05 | locus YGR252W, strain gcn5, active compounds read low 1.02 | locus YHR013C, strain ard1, active compounds read low 0.983 | locus YHR027C, strain rpn1, active compounds read low 1.02 | locus YHR079C, strain IRE1 (second series), active compounds read low 0.997 | locus YHR094C, strain hxt1, active compounds read low 1.01 | locus YHR129C, strain ARP1, active compounds read low 1.01 | locus YHR142W, strain chs7, active compounds read low 0.977 | locus YHR200W, strain rpn10, active compounds read low 1.01 | locus YIL066C, strain RNR3, active compounds read low 0.976 | locus YIL073C, strain SPO22, active compounds read low 1.01 | locus YIL125W, strain kgd1, active compounds read low 0.994 | locus YIR030C, strain dcg1, active compounds read low 0.997 | locus YJL092W, strain hpr5, active compounds read low 1.02 | locus YJL095W, strain BCK1 (second series), active compounds read low 1.02 | locus YJL095W, strain BCK1, active compounds read low 1.04 | locus YJL115W, strain asf1, active compounds read low 1.01 | locus YJL129C, strain trk1, active compounds read low 1 | locus YJL134W, strain LCB3, active compounds read low 0.998 | locus YJL154C, strain vps35, active compounds read low 1.01 | locus YJL164C, strain tpk1, active compounds read low 0.995 | locus YJL166W, strain qcr8, active compounds read low 1.03 | locus YJL168C, strain set2, active compounds read low 1 | locus YJL187C, strain SWE1 (second series), active compounds read low 1.03 | locus YJL187C, strain SWE1, active compounds read low 1 | locus YKL009W, strain mrt4, active compounds read low 0.983 | locus YKL068W, active compounds read low 1 | locus YKL085W, strain MDH1 (second series), active compounds read low 0.981 | locus YKL085W, strain MDH1, active compounds read low 0.981 | locus YKL160W, strain elf1, active compounds read low 0.976 | locus YKR001C, strain vps1, active compounds read low 0.995 | locus YKR026C, strain gcn3, active compounds read low 1.01 | locus YKR091W, strain srl3, active compounds read low 1 | locus YLL001W, strain dnm1, active compounds read low 0.992 | locus YLL026W, active compounds read low 1 | locus YLL041C, strain sdh2, active compounds read low 1.01 | locus YLR027C, strain aat2, active compounds read low 1.02 | locus YLR039C, strain RIC1, active compounds read low 0.917 | locus YLR058C, strain SHM2, active compounds read low 1.01 | locus YLR102C, strain apc9, active compounds read low 1 | locus YLR221C, strain rsa3, active compounds read low 1.04 | locus YLR258W, strain gsy2, active compounds read low 1.02 | locus YLR262C, strain YPT6 (second series), active compounds read low 0.892 | locus YLR268W, strain sec22, active compounds read low 0.987 | locus YLR320W, strain mms22, active compounds read low 1.03 | locus YLR342W, strain FKS1 (second series), active compounds read low 0.978 | locus YLR342W, strain FKS1, active compounds read low 1 | locus YLR357W, strain rsc2, active compounds read low 1.02 | locus YLR370C, strain arc18, active compounds read low 0.998 | locus YLR371W, strain rom2, active compounds read low 1 | locus YLR384C, strain iki3, active compounds read low 1.03 | locus YLR418C, strain cdc73, active compounds read low 1.01 | locus YML016C, strain PPZ1, active compounds read low 1 | locus YML032C, strain rad52, active compounds read low 1.01 | locus YML120C, strain ndi1, active compounds read low 1.01 | locus YML124C, strain tub3, active compounds read low 1 | locus YMR058W, strain fet3, active compounds read low 1.03 | locus YMR078C, strain ctf18, active compounds read low 1.01 | locus YMR125W, strain sto1, active compounds read low 0.996 | locus YMR129W, active compounds read low 1.01 | locus YMR205C, strain PFK2, active compounds read low 0.992 | locus YMR223W, strain ubp8, active compounds read low 1.01 | locus YMR231W, strain pep5, active compounds read low 1.01 | locus YMR307W, strain GAS1, active compounds read low 0.996 | locus YNL067W, strain RPL9B, active compounds read low 1.03 | locus YNL071W, strain lat1, active compounds read low 0.993 | locus YNL209W, strain ssb2, active compounds read low 0.993 | locus YNL233W, strain BNI4, active compounds read low 1.01 | locus YNL248C, strain rpa49, active compounds read low 1.04 | locus YNL250W, strain rad50, active compounds read low 1.03 | locus YNL271C, strain bni1, active compounds read low 1 | locus YNL298W, strain CLA4, active compounds read low 1.01 | locus YNL307C, strain MCK1, active compounds read low 1.01 | locus YNL322C, strain KRE1 (second series), active compounds read low 1.02 | locus YNR049C, strain mso1, active compounds read low 1.01 | locus YNR052C, strain pop2, active compounds read low 1.02 | locus YOL006C, strain TOP1, active compounds read low 0.972 | locus YOL012C, strain htz1 0.586 | locus YOL147C, strain pex11, active compounds read low 1 | locus YOR001W, strain rrp6, active compounds read low 1.04 | locus YOR061W, strain CKA2, active compounds read low 0.997 | locus YOR069W, strain VPS5, active compounds read low 1 | locus YOR070C, strain gyp1, active compounds read low 1.03 | locus YOR080W, strain dia2, active compounds read low 1.01 | locus YOR083W, strain WHI5, active compounds read low 0.978 | locus YOR106W, strain vam3, active compounds read low 0.958 | locus YOR136W, strain idh2, active compounds read low 0.997 | locus YOR144C, strain elg1, active compounds read low 1 | locus YOR184W, strain ser1, active compounds read low 0.972 | locus YOR265W, strain rbl2, active compounds read low 0.996 | locus YOR270C, strain vph1, active compounds read low 0.904 | locus YOR290C, strain snf2, active compounds read low 0.95 | locus YOR316C, strain cot1, active compounds read low 1 | locus YPL051W, strain arl3, active compounds read low 1.01 | locus YPL078C, strain atp4, active compounds read low 0.958 | locus YPL106C, strain sse1, active compounds read low 1.04 | locus YPL240C, strain hsp82, active compounds read low 1.01 | locus YPR119W, strain clb2, active compounds read low 1.01 | locus YPR141C, strain kar3, active compounds read low 1 | locus YPR163C, strain tif3, active compounds read low 1.01 | locus YPR167C, strain met16, active compounds read low 0.999 | strain wtn01, active compounds read low 0.993
